Bioassay records (PubChem)
CCHFV vOTU inh: blocks the CCHF virus ovarian tumor domain protease; inhibition, % at 11.5 µM; actives 0.55% (n = 370,000); AID 651958; CCHFV vOTU protease, Pep-AMC fluorescence; further: 0% = vehicle wells with enzyme and 100% = no enzyme wells
Mtb betalactam: beta-lactam sensitization of Mtb H37Rv; M. tuberculosis H37Rv growth with meropenem, percent inhibition; inhibition, % at 25 µM; actives 0.27% (n = 330,000); AID 434955; call rule not given here;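 further: growth measured after seven days incubation then overnight dye step; 0% = bacteria only wells and 100% = bacteria with antibiotic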
GDH-TPI inh: inhibits GDH-TPI coupling enzymes, artifact for Mtb FBA screen. actives 1.2% (n = 360,000). GDH-TPI coupled enzyme counterscreen, NADH absorbance. inhibition, % at 4.8 µM;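 further: 0% = DMSO wells and 100% = wells lacking the enzyme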
MazF activator: MazEF (E. coli) toxin RNase activation; P0AE70; FAM/BHQ RNA-DNA oligo cleavage fluorescence, 5 h; activation, % at 20 µM; actives 0.32% (n = 350,000); in the data active means activation above about 50%
FBA Mtb inh: Mtb fructose-bisphosphate aldolase inhibition; purified M. tuberculosis FBA, fluorescence read-out; actives 2.3% (n = 360,000); AID 588726; P9WQA3; inhibition, % at 1 µM; in the data active means inhibition above about 27%;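 further: 0% = vehicle and 100% = reference inhibitor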
Target sequence (P9WQA3 whole entry, looked up): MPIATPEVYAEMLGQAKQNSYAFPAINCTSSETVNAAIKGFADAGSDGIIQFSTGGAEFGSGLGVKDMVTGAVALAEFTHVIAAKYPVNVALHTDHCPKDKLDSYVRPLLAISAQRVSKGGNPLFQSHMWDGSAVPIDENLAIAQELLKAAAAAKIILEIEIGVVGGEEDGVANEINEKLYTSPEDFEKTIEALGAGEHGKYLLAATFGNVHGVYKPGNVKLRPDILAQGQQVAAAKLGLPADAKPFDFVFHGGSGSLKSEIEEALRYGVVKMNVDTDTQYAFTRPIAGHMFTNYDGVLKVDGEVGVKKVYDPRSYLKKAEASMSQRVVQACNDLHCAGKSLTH
Starred values were filed as active, the others as inactive; ? = inconclusive; / = no result given; + = active, no number. An excerpt weighted towards active compounds, which were near 4% of everything screened. Unless noted, no stated cut-off is given here; in the data, active means inhibition above about 30%; inactive means the rest.

SMILES	CCHFV vOTU inh	Mtb betalactam	GDH-TPI inh	MazF activator	FBA Mtb inh
O=C(N[C@@H](Cc1cccnc1)C(=O)N1CCC[C@H]1C(=O)NCCc1ccccc1Cl)c1ccccc1	-7	/	/	/	/
CCn1c(NC(=O)c2cccs2)nc2ccccc21	-3	100	36*	2	1
O=C(N/N=C/c1ccc([N+](=O)[O-])o1)c1cc(-c2ccncc2)nc2ccccc12	7	99	40*	-6	1
COc1ccc(/C=N/N=C2/NC(=O)C(CC(=O)O)S2)cc1OS(=O)(=O)c1ccccc1 (centres undefined)	22	0	28	5	-5
Nc1nn(-c2ccccc2)nc1C(=O)OCc1ccccc1	-73	4	6	-11	177*
O=C1N/C(=N\N=C\c2ccccn2)SC1Cc1cccc(SC(F)F)c1 (centres undefined)	3	99	47*	-4	0
COc1cc(NC(=O)c2ccccc2)c(C)cc1NC(=O)CSc1nnc(-c2ccccc2F)n1-c1ccc(C)cc1	19	/	/	/	/
COc1ccc(NC(=O)CN2CCN(c3ccccn3)CC2)cc1Cl	0	-7	-3	1	+
Cc1cc(-c2nc3ncccc3o2)ccc1NC(=O)CC(C)C	-35	-4	14	4	+
O=C(COC(=O)/C=C/c1cccc(C(F)(F)F)c1)Nc1cccc(S(=O)(=O)NC2=NCCC2)c1	6	/	1	6	-1
N#Cc1nc(-c2ccc(OCc3ccc(Cl)cc3)cc2)oc1N1CCC(C(N)=O)CC1	-3	8	1	4	9
Cc1cc(C)nc(N2CCN(C(=O)CSc3nc4ccccc4nc3N3CC(C)OC(C)C3)CC2)n1 (centres undefined)	-5	/	/	/	/
CCN(C(=O)CCN1C(=O)S/C(=C\c2ccccc2)C1=O)C1CCS(=O)(=O)C1 (centres undefined)	16	5	43*	1	-2
CCC(=O)N1CCc2cc(Br)c(S(=O)(=O)N3CCC(C(=O)NCCCOC(C)C)CC3)cc21	-2	/	/	/	/
Cc1ccc(C(=O)NN=Cc2ccc3c(c2)OCO3)cc1	2	/	35*	4	0
COc1ccc(CCNC(=O)c2cc3c(=O)n4ccccc4nc3n(Cc3ccco3)c2=N)cc1OC	-10	9	-3	10	-2
Cc1nc(N2CCN(C(=O)c3ccc(Cl)cc3)CC2)c(C#N)c2c1COC(C)(C)C2	-10	10	13	-5	38*
O=C(O)c1ccc(N/N=C/c2cc3ccccc3nc2Cl)cc1	-4	5	37*	-16	3
COCCNC(=S)N/N=C(\C)c1ccccc1O	12	95	31*	0	1
COC(=O)C1=C(C)N(C)C(C)=C(C(=O)OC)C1c1ccc(C(=O)OC)cc1	1	-4	5	-3	-2
CC(C)(C)c1ccc(NC(=O)COC(=O)c2ccc([N+](=O)[O-])s2)cc1	16	100	-2	4	1
CCOC(=O)CSc1nc2c(sc(=S)n2Cc2ccco2)c(=O)n1-c1ccccc1	-3	-2	33*	0	-2
COCCn1c(N)c(C#N)c2nc3ccccc3nc21	-304	-7	9	-1	115*
NS(=O)(=O)c1ccc(N2N=C(c3ccccc3)CC2c2ccccc2)cc1 (centres undefined)	-284	20	12	6	+
CNc1cncc(-c2cnn(CC(C)C)c2)n1	-285	/	20	/	+
SMILES	CCHFV vOTU inh	Mtb betalactam	GDH-TPI inh	MazF activator	FBA Mtb inh
CCOC(=O)N[C@H](C(=O)N1CCC[C@H]1C(=O)NCCc1ccccc1Cl)C1CCCCC1	-3	/	/	/	/
Cn1c(=O)c2[nH]c(-c3ccccc3Cl)c(O)c2n(C)c1=O	-15	15	3	909*	2
Cc1cc(=O)c2c(N(C)C)cccc2[nH]1	-322	/	15	17	+
Cn1c(=O)oc2cc(S(=O)(=O)N3CCN(C(=O)C4CCCO4)CC3)ccc21 (centres undefined)	-3	/	/	/	/
COc1ccc(CCNC(=O)c2cc3c(=O)n4ccccc4nc3n(CCN3CCOCC3)c2=N)cc1	-21	10	7	18	24
CCC(C(=O)Nc1ccccc1N1CCCC1)c1ccccc1 (centres undefined)	9	/	-4	-1	2
O=C(Nc1nc(-c2ccccn2)cs1)c1ccc(Cl)s1	-3	85	36*	7	4
CCN1CCN(c2cc3c(cc2F)c(=O)c(C(=O)O)cn3C2CC2)CC1	-19	100	7	-9	13
COc1ccc(-c2c(C(F)(F)F)oc3c(CN4CCN(C)CC4)c(O)ccc3c2=O)cc1	13	-9	21	-6	-6
